About 83,000 compounds went through this panel and 20% of them were active in at least one assay; those are over-represented in the sample as a whole.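 For each line, cells grew in 96-well plates with the test compound present at a single concentration for 48 hours.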 The source made the active and inactive calls. The calls were made as follows: active = growth percent below 10; inactive = the rest.
Columns and labels:
Experiment in all cases: NCI-60 one-dose screen, 48 h (100 = growth as untreated, 0 = no growth, -100 = all killed)
Conditions in all cases: 10 µM unless noted
[1] = system: SR leukemia
[2] = system: OVCAR-5 ovarian
[3] = system: OVCAR-4 ovarian
[4] = system: SK-OV-3 ovarian
[5] = system: IGROV1 ovarian
[6] = system: OVCAR-3 ovarian
[7] = system: HS 578T breast
[8] = system: NCI/ADR-RES ovarian
[9] = system: RPMI-8226 leukemia
[10] = system: OVCAR-8 ovarian

Measured: growth

NCCCNc1nc2ccccc2c2c(=O)c3cc(F)cc(F)c3sc12
active: [1] -35.8% | [3] -62.3%
inactive: [2] 50.9% | [4] 83.6% | [5] 77.9% | [6] 89.7% | [7] 76.8% | [8] 84%

Cc1cccc2c3c(sc12)C(c1ccc(F)cc1)C(C#N)=C(N)O3 (configuration not stated)
active: [1] 9.36% | [6] 3.36%
inactive: [2] 25.9% | [3] 60.8% | [4] 60.7% | [5] 20.6% | [7] 28.7% | [8] 12%

Oc1ccc(C#CCOc2ccccc2)cc1CNCCN(Cc1ccccn1)Cc1ccccn1
inactive: [2] 27.2% | [3] 11.3% | [4] 18% | [5] 13.4% | [6] 12.1% | [7] 35.5%
active: [1] -4.08% | [8] 0.625%

O=C1COCCN1c1ccc(NCc2cn(C(=O)c3ccc(Cl)cc3)c3ccccc23)cc1
active: [2] -25.7% | [3] 3.22% | [5] -2.18%
inactive: [9] 52.6% | [10] 66% | [4] 15.7% | [6] 10.6% | [7] 72.9% | [8] 67%

Cc1cccc(NC2=C(Cl)C(=O)c3nc(C)ccc3C2=O)c1
inactive: [4] 74.5% | [8] 13.8%
active: [1] 1.13% | [2] -43% | [3] -97.5% | [5] -54.1% | [6] -31.8% | [7] -16.5%

COc1cccc2c(=O)c3c(sc12)c(NCCCN)nc1ccccc13
inactive: [2] 77.9% | [3] 21.8% | [4] 64.7% | [5] 39.3% | [6] 39.1% | [7] 60% | [8] 46%
active: [1] -7.22%

CCCCCCCCCCCCCCCCCCOc1ccc(CC(=O)OCC[N+]2(C)CCCCC2)cc1
inactive: [1] 102% | [2] 100% | [3] 86.8% | [4] 104% | [5] 92.6% | [6] 101% | [7] 108% | [8] 104%

COc1cc2oc(-c3ccc(O)cc3)cc(=O)c2c(O)c1-c1c(OC)cc(O)c2c(=O)cc(-c3ccc(O)cc3)oc12
inactive: [10] 28.1% | [3] 67.8% | [4] 37.5% | [5] 16.7% | [6] 29.3% | [7] 17.5% | [8] 79.6%
active: [1] 5.09%

CCOC(=O)c1[nH]c(C)c(C(=O)OCc2ccccc2C#N)c1C
inactive: [1] 45.7% | [10] 70.5% | [3] 85.8% | [4] 88.3% | [5] 44.6% | [6] 62.5% | [8] 14.9%

COc1ccc2cc(C(C)C(=O)Nc3ccc(-c4n[nH]c(=S)n4C4CCCCC4)cc3)ccc2c1 (configuration not stated)
inactive: [9] 54.3% | [10] 75.6% | [2] 101% | [3] 88.1% | [4] 105% | [5] 88.9% | [6] 86.4% | [7] 75.1% | [8] 50.7%

COc1cc2cc(Oc3ccc(NC(=O)Nc4cc(C(F)(F)F)cc(C(F)(F)F)c4)cc3)c(C)nc2cc1OCCN1CCOCC1
active: [1] -34.9% | [6] 9.29% | [8] 9.17%
inactive: [2] 46.6% | [3] 17.9% | [4] 22.7% | [5] 33.5% | [7] 60.6%

COc1ccc2c(c1)C(C)Cc1c(ncnc1-n1c(C)nc3ccccc31)N2C (configuration not stated)
inactive: [2] 78.3% | [3] 58.6% | [4] 31.5%
active: [1] 4.92% | [6] 5.47% | [7] 2.46% | [8] 5.75%

O=C(O)c1cn(C2CC2)c2cc(N3CCN(C(=O)Nc4nc(-c5ccccc5)cs4)CC3)c(F)cc2c1=O
inactive: [10] 13.8% | [3] 62.4% | [4] 14.7% | [7] 40.6% | [8] 76.7%
active: [1] 4.63% | [6] 7.8%

Oc1c(I)cc(I)cc1CNCCCN(Cc1ccccn1)Cc1ccccn1
active: [1] 4.38% | [2] -44.9% | [3] -94.3% | [4] -73% | [5] -79.5% | [6] -69.9% | [7] -21.7% | [8] -17.1%

O=C(Nc1nc2ccc(F)cc2s1)c1cccnc1Nc1ccc(Cl)cc1Cl
active: [3] -31.3% | [6] -3.55% | [8] 1.58%
inactive: [1] 32.8% | [10] 19.5% | [4] 44% | [5] 30.5% | [7] 20.9%

Cc1c(C(=O)NCCN2CCOCC2)cn2ncnc(Oc3ccc(NC(=O)Nc4ccc(Cl)c(C(F)(F)F)c4)cc3)c12
active: [1] 1.03% | [7] -23.8%
inactive: [10] 33% | [3] 31.7% | [4] 30.6% | [5] 39.3% | [6] 16% | [8] 82.1%

COc1ccc(-c2nnc(COc3ccc(Cl)cc3Cl)o2)cc1OC
active: [3] -33.1% | [6] 1.98% | [7] 4.73%
inactive: [1] 46.8% | [2] 74.6% | [4] 37.6% | [8] 17.5%

Cc1cccc2c1S/C(=C/c1ccc([N+](=O)[O-])cc1)C2=O
inactive: [1] 86.8% | [10] 105% | [3] 112% | [4] 88.2% | [5] 82.7% | [6] 105% | [7] 99.7% | [8] 110%

NCCCNc1nc2ccccc2c2c(=O)c3cc(OC(F)(F)F)ccc3sc12
active: [1] -31.1% | [3] -58.3% | [6] -73.3% | [7] 1.28% | [8] -29%
inactive: [2] 76% | [4] 89.9% | [5] 35.4%

O=C1/C(=C/c2ccc(F)cc2)Sc2c(Br)cccc21
inactive: [1] 50.5% | [2] 101% | [3] 82.3% | [4] 84.1% | [6] 86.3% | [7] 80.3% | [8] 71.9%

O=c1c2cc(F)ccc2sc2c(NCCCNCCO)nc3ccccc3c12
active: [1] -45.1% | [6] -14.6%
inactive: [2] 63.4% | [3] 33.3% | [4] 79.7% | [5] 22.4% | [7] 34.5% | [8] 32.4%

COc1ccc(C(=O)N=Nc2c(O)n(C)c3ccccc23)cc1
inactive: [1] 80.5% | [2] 105% | [3] 91.9% | [4] 87.2% | [5] 90.2% | [6] 104% | [7] 99.5% | [8] 91.5%

N[C@@H](Cc1ccccc1)[C@@H](O)C(=O)NCc1ccc(F)cc1
inactive: [1] 95.1% | [2] 98.7% | [3] 103% | [4] 120% | [5] 107% | [6] 117% | [8] 110%

CCC(C)(c1cc(C(C)(C)C)c(O)c(C(C)(C)C)c1)c1cc(C(C)(C)C)c(O)c(C(C)(C)C)c1
inactive: [1] 90.4% | [10] 102% | [3] 103% | [4] 100% | [6] 109% | [7] 97% | [8] 102%

C/C(=C\C(=O)c1ccc(Cl)cc1)c1ccc(Cl)cc1
inactive: [9] 75% | [10] 95.5% | [2] 62.3% | [3] 67.3% | [4] 94.3% | [5] 76.3% | [6] 99.2% | [7] 96.6% | [8] 103%

CC1=NN(c2ccc(S(=O)(=O)O)cc2)C(=O)C1N=Nc1ccc(-c2ccc(N=Nc3ccc(OS(=O)(=O)c4ccc(C)cc4)cc3)c(S(=O)(=O)O)c2)cc1 (configuration not stated)
inactive: [9] 74.5% | [10] 102% | [2] 76.6% | [3] 93.8% | [4] 95.4% | [6] 111% | [7] 80% | [8] 97.9%
active: [5] -7.99%

C=CCNc1ccc2c3c(cccc13)C(=O)N(N1C(=O)c3cccc4cccc(c34)C1=O)C2=O
inactive: [9] 109% | [10] 100% | [2] 101% | [3] 107% | [4] 108% | [5] 103% | [6] 108% | [7] 97.2% | [8] 101%

COc1ccc(C(=O)/C=C/c2sc(Cl)nc2Cl)cc1
active: [9] -25.4% | [6] -3.81% | [8] 1.37%
inactive: [10] 22.9% | [2] 47.1% | [3] 42.2% | [4] 39% | [5] 11.1% | [7] 58.5%

NC1CCN(c2nc(Nc3cccc(C(F)(F)F)c3)c3c(=O)[nH]ccc3n2)CC1
active: [9] -45.4% | [10] -44.7% | [3] -49.7% | [4] -76.1% | [5] -46.2% | [6] -72.2% | [7] -24.5% | [8] -30.8%
inactive: [2] 14.9%

From PubChem BioAssay (NCI)
